Measured values from PubChem BioAssay AID504782 (NMMLSC, 2011).
Some of the results follow. The source made the active and inactive calls.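 How the source made its calls: active means inhibition of aptamer binding above 40%, about triple the noise seen with nonglowing compounds, on plates passing quality control; inactive means the rest.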

What follows are molecules tested against Beta-adrenergic receptor kinase 1 (Homo sapiens) (UniProt P25098) (assay: RNA aptamer-GRK2 binding blockers – biochemical, cherry pick 2, bead flow cytometry, confirmation (AID 504782;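 on inhibition of aptamer binding: negative values mostly come from compounds that fluoresce themselves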)). Conditions: bead-bound GRK2, FAM-aptamer displacement; at 10 µM, hits give high values.
Beta-adrenergic receptor kinase 1 (Homo sapiens), sequence (P25098 whole entry, looked up): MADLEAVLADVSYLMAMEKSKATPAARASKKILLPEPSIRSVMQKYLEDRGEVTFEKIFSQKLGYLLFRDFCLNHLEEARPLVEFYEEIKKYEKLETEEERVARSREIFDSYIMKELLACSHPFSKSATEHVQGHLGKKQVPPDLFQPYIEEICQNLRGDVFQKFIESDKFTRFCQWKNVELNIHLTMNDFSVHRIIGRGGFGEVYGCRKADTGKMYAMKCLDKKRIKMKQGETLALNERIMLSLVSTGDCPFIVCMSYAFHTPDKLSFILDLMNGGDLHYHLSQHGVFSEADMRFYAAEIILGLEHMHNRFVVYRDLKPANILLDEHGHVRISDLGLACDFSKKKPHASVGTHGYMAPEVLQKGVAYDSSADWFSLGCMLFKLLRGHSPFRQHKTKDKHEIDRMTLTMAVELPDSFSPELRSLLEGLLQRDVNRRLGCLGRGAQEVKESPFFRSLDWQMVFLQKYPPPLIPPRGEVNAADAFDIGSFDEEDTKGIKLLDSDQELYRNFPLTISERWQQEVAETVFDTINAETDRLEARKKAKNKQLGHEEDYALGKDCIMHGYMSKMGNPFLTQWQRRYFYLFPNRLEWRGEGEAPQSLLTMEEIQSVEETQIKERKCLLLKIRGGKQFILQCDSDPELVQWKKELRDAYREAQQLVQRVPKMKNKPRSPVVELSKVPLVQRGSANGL

SMILES	inhibition of aptamer binding	outcome
CCc1nn(CCCN2CCN(c3cccc(Cl)c3)CC2)c(=O)n1CCOc1ccccc1	4.83% (inactive)	–
O=C(C1CCCN(S(=O)(=O)c2ccc([N+](=O)[O-])cc2)C1)N1CCCCC1 (stereo not given)	-14.3% (inactive)	–
Cc1ccc(S(=O)(=O)CC(=O)Nc2sc(C)c(C)c2C(N)=O)cc1	-39.3% (inactive)	–
CN=C(Nc1cccc(S(=O)(=O)N2CCOCC2)c1)c1ccccc1	-13.4% (inactive)	–
COc1ccc(Cl)cc1NC(=O)CCS(=O)(=O)c1ccc(Br)cc1	75.5% (active)	–
CC1CCN(C(=S)NC2CC3CCC2C3)CC1 (stereo not given)	-12.2% (inactive)	–
CCOCCc1c(O)nc(SCC(=O)NCc2ccco2)[nH]c1=O	-20.9% (inactive)	–
COc1cc([N+](=O)[O-])cc([N+](=O)[O-])c1NC(=O)N1CCOCC1	8.51% (inactive)	–
O=C(CCS(=O)(=O)c1ccccc1)NC1CCCC1	1.15% (inactive)	–
CC(=O)c1ccc(N2CCN(C(=O)c3ccc4nc[nH]c4c3)CC2)cc1	-5.06% (inactive)	–
COc1cccc(OC)c1C(=O)Nc1ccc(Cc2ccncc2)cc1	-1.61% (inactive)	–
NC(=O)[C@H]1CC2(CC(c3cccc(NC(=O)[C@H]4CCC(=O)N4)c3)=NO2)CN1C(=O)c1ccccc1C(=O)c1ccccc1 (stereo not given in full)	-25.8% (inactive)	–
COCCn1c(N)c(NCc2ccccc2)c(=O)[nH]c1=O	-165% (inactive)	–
CCOC(=O)C1=C(N)N(c2ccc(C)cc2)C2=C(C(=O)CCC2)C1c1cccs1 (stereo not given)	–	inactive
COc1ccccc1C(=O)N(Cc1ccc(C)o1)C1CCS(=O)(=O)C1 (stereo not given)	10.1% (inactive)	–
CCC(C)(C(=O)NC1CCCCC1)N(C)C(=O)c1ccc2c(c1)OCO2 (stereo not given)	-12.4% (inactive)	–
O=C(NC1C2CC3CC(C2)CC1C3)c1ccc(N2CCNCC2)c([N+](=O)[O-])c1 (stereo not given)	-5.52% (inactive)	–
COc1ccc(Cl)cc1NC(=O)CCS(=O)(=O)c1cc2c(cc1C)NC(=O)CO2	-12.2% (inactive)	–
CCOc1ccc(OCC)c(NC(=O)CCS(=O)(=O)c2ccc(C)cc2)c1	-1.15% (inactive)	–
CCOCCCNC(=O)c1ccc(CS(=O)(=O)c2cccc(C(F)(F)F)c2)o1	8.74% (inactive)	–
CCN1CCN(C(=O)N[C@@H](C(=O)N[C@@H]2C(=O)N3C(C(=O)O)=C(CSc4nnnn4C)CS[C@H]23)c2ccc(O)cc2)C(=O)C1=O	-21.6% (inactive)	–
O=[N+]([O-])c1ccccc1S(=O)(=O)Nc1cccc2cccnc12	7.36% (inactive)	–
Cc1nnc(SCC(=O)N2c3ccccc3C(C)(c3ccc(Cl)cc3)CC2(C)C)s1 (stereo not given)	14.7% (inactive)	–
CC1Sc2ccc(S(=O)(=O)CCC(=O)NCc3ccccc3Cl)cc2NC1=O (stereo not given)	2.07% (inactive)	–
O=C(NCCCN1CCCCCC1)c1ccc(N2CCCC2=O)cc1	-112% (inactive)	–
